Our source for the growth values is PubChem BioAssay (NCI).

Some test systems named below: DU-145 prostate; K-562 leukemia; MALME-3M melanoma; MDA-MB-231 breast; RXF 393 renal; SF-268 CNS; SF-295 CNS; SF-539 CNS; UACC-257 melanoma; M14 melanoma; HCT-15 colon; HT29 colon; SNB-75 CNS; SNB-19 CNS; PC-3 prostate; SK-MEL-5 melanoma; UACC-62 melanoma; LOX IMVI melanoma; SK-MEL-28 melanoma; U251 CNS.
Holding throughout (test): NCI-60 one-dose screen, 48 h (100 = growth as untreated, 0 = no growth, -100 = all killed)
What all share (conditions): 10 µM unless noted

SMILES strings stand for the structures. Compounds without any hit were thinned out: in the full panel of roughly 83,000, 20% have a hit.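 Cell lines were cultured in 96-well plates, exposed to a single compound concentration, and assessed for percent growth 48 hours later.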 Values without a mark were called inactive. Active and inactive are the calls of the source. The calls were made as follows: active = growth percent below 10; inactive = the rest.

Regarding `Cc1c(C(=O)Nc2nc(-c3ccccc3)cs2)nnn1-c1ccccc1Br`, the growth was 51.8% [50 µM] with DU-145 prostate; 20.3% [50 µM] in the test with K-562 leukemia; 17.5% [50 µM] with MALME-3M melanoma; 44% [50 µM] with MDA-MB-231 breast; 76.4% [50 µM] in the test on RXF 393 renal; 61.5% [50 µM] with SF-268 CNS. Further, the growth is 31.2% [50 µM] in the test on SF-295 CNS; 63.8% [50 µM] in the test on SF-539 CNS; 13.2% [50 µM] in the test with UACC-257 melanoma; 43.1% [50 µM] in the test on M14 melanoma; 29.5% [50 µM] in the test with HCT-15 colon; 16.3% [50 µM] in the test on HT29 colon. The growth in the test on SNB-75 CNS is 67.8% [50 µM]; in the test with SNB-19 CNS, 61.1% [50 µM]; in the test with PC-3 prostate, 44.8% [50 µM]; in the test on SK-MEL-5 melanoma it was -68.6% [50 µM] (active); with UACC-62 melanoma it was 39.4% [50 µM]; in the test with LOX IMVI melanoma, 12% [50 µM]. Moreover, in the test with SK-MEL-28 melanoma, the growth is 44.5% [50 µM].
Turning to `NC(=O)c1nc2c([nH]c1=O)CCCC2`, the growth was 108% in the test on DU-145 prostate; 92.2% in the test with K-562 leukemia; 101% in the test on MALME-3M melanoma; 118% with MDA-MB-231 breast; 97.6% with RXF 393 renal; 101% in the test on SF-268 CNS. Moreover, the growth is 103% in the test with SF-295 CNS; 96.6% in the test on SF-539 CNS; 109% in the test with UACC-257 melanoma; 122% in the test on M14 melanoma; 102% with HCT-15 colon; 101% in the test on HT29 colon. Besides, the growth in the test on SNB-75 CNS is 89.6%; in the test on U251 CNS it was 106%; in the test with PC-3 prostate it was 101%; in the test with UACC-62 melanoma, 106%; in the test with LOX IMVI melanoma, 99.1%; with SK-MEL-28 melanoma it was 103%.
On to `ONc1nc(NO)c2[nH]cnc2n1`, for which the growth with DU-145 prostate is 74.6%; in the test on K-562 leukemia, 23%; with MALME-3M melanoma, 90.8%; with MDA-MB-231 breast, 77.4%; in the test with RXF 393 renal it was 86.1%; in the test with SF-268 CNS, 58.8%. For the same compound, the growth with SF-295 CNS is 91%; in the test with SF-539 CNS, 103%; in the test on UACC-257 melanoma, 105%; in the test with M14 melanoma, 76.7%; in the test with HCT-15 colon, 89.9%; in the test on HT29 colon, 109%. Moreover, the growth in the test with SNB-75 CNS is 88.6%; in the test with SNB-19 CNS it was 112%; with PC-3 prostate it was 69.2%; in the test with SK-MEL-5 melanoma, 102%; in the test with LOX IMVI melanoma, 26%; with SK-MEL-28 melanoma, 91%.
Take `COc1ccc(-n2ncc3c4nc(OC)c(S(=O)(=O)c5ccccc5)cc4ccc32)cc1`: the growth is 73% in the test with DU-145 prostate; 119% in the test with K-562 leukemia; 56.9% in the test with MALME-3M melanoma; 75.6% with MDA-MB-231 breast; 35.1% with RXF 393 renal; 50.9% in the test on SF-268 CNS. Further, the growth in the test with SF-295 CNS is 84%; in the test with SF-539 CNS, 30.7%; with UACC-257 melanoma, 76.9%; in the test with M14 melanoma, 85%; in the test with HCT-15 colon it was 77.6%; with HT29 colon, 70.3%. Also, the growth is 6.98% (active) with SNB-75 CNS; 64.9% in the test on SNB-19 CNS; 79.4% with PC-3 prostate; 90.4% in the test on SK-MEL-5 melanoma; 86.1% with LOX IMVI melanoma; 71.6% in the test on SK-MEL-28 melanoma.
For the compound `CCCCC(=O)N/N=C/c1cc(I)cc(I)c1O`, the growth was 51% in the test with DU-145 prostate; 32.1% in the test with K-562 leukemia; 75.8% in the test on MALME-3M melanoma; 57% in the test on MDA-MB-231 breast; 74.6% in the test on RXF 393 renal; 43.1% in the test with SF-268 CNS. Moreover, the growth was 41.2% in the test on SF-295 CNS; 28.8% with SF-539 CNS; 41.8% in the test on UACC-257 melanoma; 56.4% in the test on M14 melanoma; 15.6% in the test with HCT-15 colon; 56.2% in the test with HT29 colon. The growth in the test on SNB-75 CNS was 62.8%; with SNB-19 CNS it was 62.9%; with PC-3 prostate, 47%; in the test with UACC-62 melanoma it was 38.8%; in the test with LOX IMVI melanoma, 38.9%; in the test on SK-MEL-28 melanoma, 58.8%.
On to `CCN(C(=O)c1ccc2c3c(cccc13)C=C2)c1ccccc1`, for which the growth with DU-145 prostate is 113%; in the test with K-562 leukemia, 82.7%; in the test with MALME-3M melanoma, 90.1%; in the test on MDA-MB-231 breast, 103%; in the test on RXF 393 renal, 102%; in the test with SF-268 CNS, 107%. Besides, the growth was 93.6% with SF-295 CNS; 97.4% in the test with SF-539 CNS; 97% in the test with UACC-257 melanoma; 94.5% in the test with M14 melanoma; 88.7% in the test on HCT-15 colon; 88.8% in the test with HT29 colon. The growth is 88.9% in the test with SNB-75 CNS; 93.7% with SNB-19 CNS; 83.7% in the test with PC-3 prostate; 93.9% in the test with SK-MEL-5 melanoma; 80.3% in the test with UACC-62 melanoma; 108% in the test on SK-MEL-28 melanoma.
With `COc1cc2cc(Oc3ccc(NC(=O)Nc4cccc(C(F)(F)F)c4)cc3)c(C)nc2cc1OCCN1CCCCC1`, the growth in the test with DU-145 prostate was -94.1% (active); with K-562 leukemia, -49.7% (active); with MALME-3M melanoma it was -88.5% (active); in the test on MDA-MB-231 breast it was -86.8% (active); in the test on RXF 393 renal it was -70.6% (active); in the test with SF-268 CNS it was -78.4% (active). For the same compound, the growth is -57.4% (active) in the test with SF-295 CNS; -92.4% (active) in the test on SF-539 CNS; -68.9% (active) in the test on UACC-257 melanoma; -64.1% (active) in the test on M14 melanoma; -81.9% (active) with HCT-15 colon; -81.7% (active) in the test on HT29 colon. In addition, the growth with SNB-19 CNS was -55.1% (active); in the test with U251 CNS, -82.4% (active); in the test with PC-3 prostate, -54.6% (active); in the test with SK-MEL-5 melanoma, -94.1% (active); in the test on UACC-62 melanoma, -74.2% (active); with LOX IMVI melanoma it was -94.3% (active). Also, the growth with SK-MEL-28 melanoma was -92.1% (active).
For the compound `O/N=C/c1cccs1`, the growth is 116% in the test with DU-145 prostate; 87.2% in the test with K-562 leukemia; 105% in the test with MALME-3M melanoma; 112% with MDA-MB-231 breast; 107% in the test with RXF 393 renal; 111% with SF-268 CNS. For the same compound, the growth is 95% in the test on SF-295 CNS; 96.9% in the test with SF-539 CNS; 98.5% with UACC-257 melanoma; 105% with M14 melanoma; 98.4% in the test on HCT-15 colon; 107% in the test on HT29 colon. The growth in the test with SNB-75 CNS is 94.3%; with SNB-19 CNS, 107%; in the test with PC-3 prostate, 101%; with UACC-62 melanoma, 119%; in the test on LOX IMVI melanoma, 107%; in the test with SK-MEL-28 melanoma it was 112%.
